This passage reports PBM binding z-score results from the supplement of paper PMC6555819.

For the first experiment, the system named is PPARg homodimer (NR concentration 180 nM). In words: PBM binding z-score (relative to random genomic background probes); higher = stronger binding; sequences stand for … in GC…GCGATTGACAGCGTAGAATGAAGG
The method, boiled down:
(§1)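 Binding buffer was PBS pH 7.4 with 2% milk, 0.02% Triton X-100, 1 mM DTT, 0.2 mg/mL BSA and 0.4 mg/ml salmon testes DNA. In it, ligand-free nuclear receptor dimers were incubated 1 h on custom Agilent 4×180K protein-binding microarrays carrying double-stranded probes. Antibodies against each partner (one per run) detected binding, and z-scores were calculated against random background probes after regression normalization of scanned fluorescence.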
In turn, TCTTGTAGATTAGCAGGTTAAGAAAGCTGGCCAA came in with a PBM binding z-score of 0.0886.
CGAACTAGGTCAGAACAGGACAGTGAAGGATGAT: the PBM binding z-score worked out at 0.92.
CCTACTGGCCCAAAGGTCATTGATTCCAATGCTC yielded a PBM binding z-score of 2.07.
For the sequence CGAACCAGGGCATGAGTTGATAGCAAATGCCGAT, the PBM binding z-score was determined as 0.228.
The same measure, in the same setting: the value for TTCCCAAGGTGAAAGGTCGTTGATGCACGCCTTG was 1.79; that for CCTGCTACGTCATGGTCAGCTAATCTACAGTATG was -0.235; that for TCGAGTAGGTTACCAATGAGGCATTCAGCTTTCT was -0.815.
On the same count and under the same terms, the value for AGTCAAAGTTCATCTAGGTAACGTACGATATGCT was 2.4; that for TCTAGGTGGTCACGGAGGTCACACACGACGGGTA was 2.75.
Still for that read-out and setting: the value for ACTAGCAGGCCAAGGGTCACCCAAGATTAGTCCG was 2.65; that for GATACAGTGTCAGCTAGAGGCCAGAGTATGGAAA was -0.286.
In the case of CCTTCTGGGCCATCAGGTCATTGATATCAACGTT, the PBM binding z-score was 1.37.
On the same count and under the same terms, in the case of TCTTGTAGATAAACAGGAGGTTAAGAAAGATCGA it was 0.0399; in that of CCTACTGGGCCAAGGGTCATTGATTCCAATGCTC, 1.67; in that of GCTTGGAGATCAAGGTTAAGAAAGACTAAGCTAA, 0.0193.
With ATCTCTAGGTAAGACTCAGTTCAGCGAAGAACGC, the PBM binding z-score turned out to be 0.96.
In turn, TCTAGTTTGTCACGGAGGTCACACACGACGGGTA gave a PBM binding z-score of 2.96.
The same measure, in the same setting: the value for TCTGGTAGATCAAGCAGGTTAAGAAAGCCTGAGT was -0.462; that for TTACCAAGGTGAGCTGAGGCCGTTGATCCAACTC was -0.831.
On to TCTTGTAGCTCAATAGAGGTTAAGAAAGTGCGCT, for which the PBM binding z-score is -0.185.
For ATCTCTAGGGAACCAAGTTCAGTGAATGCCGAAC, the PBM binding z-score stood at 0.45.
The same measure, in the same setting: in the case of TCTATTAGTTGAAGGACAACCGACGAGTCCGTTT it was 1.31; in that of ACTAGCAGGCCAAGTTGGGGTCACTCAAACAAAG, 2.25.
With TTACCAATGTGAGCTGAGGTCGTTGATCCAACTC, the PBM binding z-score was -0.49.
TCATATAGGTAATACAGGTGAAAATCGGCATCTA gave a PBM binding z-score of 1.22.
TCTGCTAGGTCTGTTGGTCAGCTAACGAGCTGCC gave a PBM binding z-score of -1.76.
On the same count and under the same terms, in the case of TCTAGTTGGTCACGGAGGTCAAACACGACGGGTA it was 3.43; in that of TCATTTAGGTAAAAGGTGAAAGTCGGTGTGGTAA, 2.08; in that of CGTCCAAGGTCAGAGAGGGCAGTGAATGCCGAGT, 1.84.
The sequence AATACAGGGTCACTAGGCCAGACTAGGTACGAAT yielded a PBM binding z-score of 1.28.
Same read-out and setting: the value for ACTTACGGGCCAACGAGGTTATAGCACGCGTATA was 0.076; that for CACCCTAGGTCAGGGCCAGTATAGGAGGAACGTT was 1.71.
The same measure, in the same setting: the value for CGAACTAGGTCGTTGACAGGACAGTGAATAGTAA was 0.203; that for TCGAGTAGGTTACCAAAGGGGCATTCAGCTTTCT was 0.4.
On the same count and under the same terms, the value for TCTTGTAGACCAGCAGGTTAAGAAAGCTGGCCAA was -0.0673; that for CCTATTAGTTGACCATAAGGGCAGCCGAAGCTCG was 1.6; that for CATACATGGTCAGCTAGGCCAGAGTAGGGACGGC was -0.795.
As for TCTTGTAGATCAATAGAGTTTAAGAAAGTGCGCT, the PBM binding z-score was -0.192.
Same read-out and setting: the value for AGAATGAGGTTATACGTAGATAAGGGAAGAAAGT was 0.963.

The subject of the next experiment is PXR:RXRa (NR concentration 270 nM, RXRa partner concentration 90 nM). The experiment is described as above. The method, boiled down: as §1
As to TCTTGTAGATTAGCAGGTTAAGAAAGCTGGCCAA, the PBM binding z-score came out at 0.329.
Take CGAACTAGGTCAGAACAGGACAGTGAAGGATGAT: the PBM binding z-score was 0.787.
Still for that read-out and setting: the value for CCTACTGGCCCAAAGGTCATTGATTCCAATGCTC was 5; that for CGAACCAGGGCATGAGTTGATAGCAAATGCCGAT was -0.0525.
In turn, TTCCCAAGGTGAAAGGTCGTTGATGCACGCCTTG gave a PBM binding z-score of 4.12.
On the same count and under the same terms, the value for CCTGCTACGTCATGGTCAGCTAATCTACAGTATG was -0.16; that for TCGAGTAGGTTACCAATGAGGCATTCAGCTTTCT was -0.0047.
The same measure, in the same setting: in the case of AGTCAAAGTTCATCTAGGTAACGTACGATATGCT it was 5.22; in that of TCTAGGTGGTCACGGAGGTCACACACGACGGGTA, 4.44; in that of ACTAGCAGGCCAAGGGTCACCCAAGATTAGTCCG, 3.94.
Same read-out and setting: in the case of GATACAGTGTCAGCTAGAGGCCAGAGTATGGAAA it was -0.439; in that of CCTTCTGGGCCATCAGGTCATTGATATCAACGTT, 1.64; in that of TCTTGTAGATAAACAGGAGGTTAAGAAAGATCGA, 0.748.
In turn, CCTACTGGGCCAAGGGTCATTGATTCCAATGCTC had a PBM binding z-score of 3.15.
On the same count and under the same terms, in the case of GCTTGGAGATCAAGGTTAAGAAAGACTAAGCTAA it was 0.278; in that of ATCTCTAGGTAAGACTCAGTTCAGCGAAGAACGC, 0.943.
Turning to TCTAGTTTGTCACGGAGGTCACACACGACGGGTA, the PBM binding z-score worked out at 4.44.
The same measure, in the same setting: the value for TCTGGTAGATCAAGCAGGTTAAGAAAGCCTGAGT was 0.159; that for TTACCAAGGTGAGCTGAGGCCGTTGATCCAACTC was 2.17; that for TCTTGTAGCTCAATAGAGGTTAAGAAAGTGCGCT was 2.46.
On the same count and under the same terms, the value for ATCTCTAGGGAACCAAGTTCAGTGAATGCCGAAC was 1.24.
Same read-out and setting: the value for TCTATTAGTTGAAGGACAACCGACGAGTCCGTTT was 1; that for ACTAGCAGGCCAAGTTGGGGTCACTCAAACAAAG was 5.29.
Sequence TTACCAATGTGAGCTGAGGTCGTTGATCCAACTC displayed a PBM binding z-score of 2.46.
TCATATAGGTAATACAGGTGAAAATCGGCATCTA had a PBM binding z-score of 0.9.
On the same count and under the same terms, the value for TCTGCTAGGTCTGTTGGTCAGCTAACGAGCTGCC was -0.467.
Same read-out and setting: the value for TCTAGTTGGTCACGGAGGTCAAACACGACGGGTA was 5.11.
Same read-out and setting: in the case of TCATTTAGGTAAAAGGTGAAAGTCGGTGTGGTAA it was 1.42.
The sequence CGTCCAAGGTCAGAGAGGGCAGTGAATGCCGAGT showed a PBM binding z-score of 3.91.
Still for that read-out and setting: the value for AATACAGGGTCACTAGGCCAGACTAGGTACGAAT was 3.06; that for ACTTACGGGCCAACGAGGTTATAGCACGCGTATA was 1.
Same read-out and setting: in the case of CACCCTAGGTCAGGGCCAGTATAGGAGGAACGTT it was 0.664; in that of CGAACTAGGTCGTTGACAGGACAGTGAATAGTAA, 0.234.
The same measure, in the same setting: in the case of TCGAGTAGGTTACCAAAGGGGCATTCAGCTTTCT it was 0.735.
The sequence TCTTGTAGACCAGCAGGTTAAGAAAGCTGGCCAA registered a PBM binding z-score of 0.0995.
The sequence CCTATTAGTTGACCATAAGGGCAGCCGAAGCTCG came in with a PBM binding z-score of 0.00471.
Still for that read-out and setting: in the case of CATACATGGTCAGCTAGGCCAGAGTAGGGACGGC it was -0.724; in that of TCTTGTAGATCAATAGAGTTTAAGAAAGTGCGCT, 2.24.
Still for that read-out and setting: in the case of AGAATGAGGTTATACGTAGATAAGGGAAGAAAGT it was 1.17.
